PAFAH1B2 inh: inhibitors of human PAFAH1B2 | P68402 | recombinant PAFAH1B2, FP-rhodamine activity probe, fluorescence polarization | inhibition, % at 3.39 µM | hit rate 1.2% among 340,000 | AID 492953;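 active means inhibition above the mean of all tested compounds plus 3 SD, cut at about 24% in these data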;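 further: 0% = enzyme with DMSO and 100% = wells lacking PAFAH1B2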
Target sequence (P68402 whole entry, looked up): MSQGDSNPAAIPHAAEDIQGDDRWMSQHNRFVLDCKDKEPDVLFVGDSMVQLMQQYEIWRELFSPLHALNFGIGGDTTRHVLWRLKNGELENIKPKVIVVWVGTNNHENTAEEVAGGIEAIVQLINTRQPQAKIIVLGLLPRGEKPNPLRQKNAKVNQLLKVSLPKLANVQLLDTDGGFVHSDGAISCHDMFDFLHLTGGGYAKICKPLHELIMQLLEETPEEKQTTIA
PME-1 primary: blocks human protein phosphatase methylesterase 1; Q9Y570; recombinant PME-1, FP-Rh probe fluorescence polarization; inhibition, % at 5.9 µM; hit rate 0.53% among 320,000;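 active means inhibition above the campaign mean of all compounds plus 3 SD, cut at about 26% in these data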;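 further: competitive labeling of PME-1 active site by serine hydrolase directed probe; 0% = PME-1 with DMSO and 100% = wells lacking PME-1 enzyme; inhibitors block probe labeling so polarization falls and inhibition rises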
PAFAH2 inh: inhibitors of human PAFAH2. Q99487. hit rate 0.99% among 340,000. inhibition, % at 3.39 µM. recombinant PAFAH2, FP-rhodamine activity probe, fluorescence polarization;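 active means inhibition above the mean over all tested compounds plus 3 SD, cut at about 30% in these data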;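 further: inhibitors block probe labeling of enzyme so polarization drops; 0% = enzyme with DMSO and 100% = wells lacking PAFAH2 protein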
PAFAH1B3 FP inh: blocks human PAF acetylhydrolase 1B catalytic subunit 3; Q15102; inhibition, % at 3.39 µM; recombinant PAFAH1B3, FP-rhodamine probe, fluorescence polarization; hit rate 0.28% among 340,000;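 active means inhibition above the screen-wide average of all tested compounds plus 3 SD, cut at about 25% in these data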;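 further: 0% = enzyme with DMSO only and 100% = wells lacking PAFAH1B3 protein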
Target sequence (Q15102 whole entry, looked up): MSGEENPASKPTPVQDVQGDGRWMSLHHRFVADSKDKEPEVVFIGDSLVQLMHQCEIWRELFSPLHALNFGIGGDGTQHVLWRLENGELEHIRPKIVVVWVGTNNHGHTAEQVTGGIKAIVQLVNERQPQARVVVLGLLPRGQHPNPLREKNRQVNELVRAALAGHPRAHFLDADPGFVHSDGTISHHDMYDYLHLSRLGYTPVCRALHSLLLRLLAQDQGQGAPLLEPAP
Fam108B inh: Fam108B inhibition, counter-screen for RBBP9 inhibitors | recombinant Fam108B, FP-Rh probe fluorescence polarization | inhibition, % at 9.51 µM | hit rate 0.33% among 300,000;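 active means inhibition above the screen mean inhibition plus 3 SD, computed separately per campaign, cut at about 18% in these data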;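 further: inhibitors lower polarization as less probe binds the enzyme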
pPAFAH inh: pPAFAH (human) enzyme inhibition | Q13093 | recombinant pPAFAH, FP-rhodamine probe fluorescence polarization | inhibition, % at 3.39 µM | hit rate 1.5% among 330,000 | AID 463082;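 active means inhibition above the mean inhibition across the screen plus 3 SD, cut at about 25% in these data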;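 further: inhibitors block binding of the rhodamine activity-based probe so polarization drops; 0% = enzyme with DMSO and 100% = wells lacking pPAFAH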
PAFAH2 confirm: confirmation of human PAFAH2 inhibitors. shares compounds with PAFAH2 inh. inhibition, % at 3.39 µM. recombinant PAFAH2, FP-rhodamine activity probe, fluorescence polarization. hit rate 65% among 2,300;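 active means mean inhibition over three repeats above a set limit taken from the earlier primary screen, cut at about 30% in these data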;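 further: inhibitor blocks binding of rhodamine activity probe so polarization falls; 0% = enzyme with DMSO and 100% = wells lacking PAFAH2 protein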
* hit, by the source's call. Rows were chosen to be rich in hits. Some 2.9% of all compounds tested hit in one or more screens of this group.

S=C(Cc1ccccc1)N1CCOCC1 was read as PAFAH1B2 inh 7.4, PAFAH2 inh -3.2 and PAFAH1B3 FP inh -7.4.
For O=C(O)c1ccc(CN2C(=O)CSC2=S)cc1 the results were PAFAH1B2 inh -4.8, PME-1 primary -53.6, PAFAH2 inh -4.5, PAFAH1B3 FP inh -4.5, Fam108B inh -5.9 and pPAFAH inh -68.7.
`O=C(COC(=O)c1ccc2ncsc2c1)NCc1ccccc1Cl` gave PAFAH1B2 inh 7.6, PAFAH2 inh 83.5*, PAFAH1B3 FP inh 2.9, pPAFAH inh -0.4 and PAFAH2 confirm 67.4*.
Screening COCC(=O)Nc1ccc(F)cc1 returned PAFAH1B2 inh -0.1, PME-1 primary 0.0, PAFAH2 inh 7.2, PAFAH1B3 FP inh 5.2, Fam108B inh 4.2 and pPAFAH inh 1.9.
CCN(CC)S(=O)(=O)c1ccc(/C=C/C(=O)OCC(=O)Nc2cccc3ccccc23)cc1 was read as PAFAH1B2 inh -0.8, PME-1 primary -10.8, PAFAH2 inh 52.7*, PAFAH1B3 FP inh -7.3, Fam108B inh -21.1, pPAFAH inh 20.8 and PAFAH2 confirm 62.1*.
Screening Cc1ccc(C(=O)OCC(=O)NC(C)C)cc1S(=O)(=O)N1CCOCC1 returned PAFAH1B2 inh 0.7, PME-1 primary -1.4, PAFAH2 inh 32.4*, PAFAH1B3 FP inh 0.6, Fam108B inh 2.3, pPAFAH inh 11.4 and PAFAH2 confirm 23.3.
Screening Cc1c(C(c2cc3c(cc2Br)OCO3)c2c(C)n(C)n(-c3ccccc3)c2=O)c(=O)n(-c2ccccc2)n1C returned PAFAH1B2 inh 2.6, PME-1 primary 1.8, PAFAH2 inh 80.9*, PAFAH1B3 FP inh 8.1, Fam108B inh 3.4, pPAFAH inh 1.5 and PAFAH2 confirm 76.9*.
`CCCc1c(C(=O)NNc2ccc(C)cc2)cnn1-c1ccccc1` gave PAFAH1B2 inh 4.0, PME-1 primary 2.5, PAFAH2 inh 33.1*, PAFAH1B3 FP inh -1.1, Fam108B inh 2.2, pPAFAH inh 4.2 and PAFAH2 confirm 13.9.
`CCCN1CCN(C(=O)c2ccc3nc(CC)c(CC)nc3c2)CC1` gave PAFAH1B2 inh 0.2, PME-1 primary -8.1, PAFAH2 inh -1.2, PAFAH1B3 FP inh 2.1, Fam108B inh -1.1 and pPAFAH inh 3.9.
For CC(C)(Oc1ccc(Cl)cc1)C(=O)NC1CCN(Cc2ccccc2)CC1 the results were PAFAH1B2 inh -0.5, PME-1 primary -3.5, PAFAH2 inh -2.0, PAFAH1B3 FP inh 5.6, Fam108B inh -1.3 and pPAFAH inh 2.4.
Cc1cc(Nc2cccc(Br)c2)c2ccccc2n1 was read as PAFAH1B2 inh -3.0, PME-1 primary 0.7, PAFAH2 inh 49.9*, PAFAH1B3 FP inh 4.3, Fam108B inh 1.3, pPAFAH inh 2.0 and PAFAH2 confirm 7.5.
CCCCCCC(c1c(C)n(C)n(-c2ccccc2)c1=O)c1c(C)n(C)n(-c2ccccc2)c1=O was read as PAFAH1B2 inh 4.2, PME-1 primary -13.8, PAFAH2 inh 69.7*, PAFAH1B3 FP inh 1.9, Fam108B inh -0.3, pPAFAH inh 0.1 and PAFAH2 confirm 70.3*.
`CCCCOC(=O)c1ccc(NC(C)=O)cc1` gave PAFAH1B2 inh -4.0, PME-1 primary -1.0, PAFAH2 inh -3.1, PAFAH1B3 FP inh 9.3, Fam108B inh -8.9 and pPAFAH inh -5.0.
Screening CCCCNC(=O)COC(=O)c1ccc(NC(C)=O)cc1 returned PAFAH1B2 inh 5.2, PME-1 primary -4.4, PAFAH2 inh 69.8*, PAFAH1B3 FP inh 8.0, Fam108B inh -0.2, pPAFAH inh 3.7 and PAFAH2 confirm 53.8*.
`CCOc1ccc(S(=O)(=O)/N=C(/Nc2ccc(OC)cc2)c2ccccc2)cc1` gave PAFAH1B2 inh -0.2, PME-1 primary 4.2, PAFAH2 inh 51.6*, PAFAH1B3 FP inh 8.1, Fam108B inh -1.9, pPAFAH inh 6.6 and PAFAH2 confirm 41.0*.
For Cc1ccccc1C(=O)O/N=C1\CCS(=O)(=O)c2sccc21 the results were PAFAH1B2 inh 12.0, PME-1 primary 24.7, PAFAH2 inh 68.3*, PAFAH1B3 FP inh -9.0, Fam108B inh -6.1, pPAFAH inh 7.0 and PAFAH2 confirm 68.2*.
COc1cccc(OCc2cc(/C=N/NC(=O)c3ccn[nH]3)ccc2OC)c1 was read as PAFAH1B2 inh -5.1, PME-1 primary -18.4, PAFAH2 inh -8.3, PAFAH1B3 FP inh -4.0, Fam108B inh -10.4 and pPAFAH inh 6.4.
Screening COc1cc(C(=O)N2CCN(c3cccc(C)c3C)CC2)ccc1OCC(=O)N1CCOCC1 returned PAFAH1B2 inh 4.7, PME-1 primary 5.1, PAFAH2 inh 4.3, PAFAH1B3 FP inh 6.1 and pPAFAH inh -2.0.
`O=C(CSc1ncn[nH]1)Nc1ccc([N+](=O)[O-])cc1Br` gave PAFAH1B2 inh -0.3, PME-1 primary 4.3, PAFAH2 inh -7.2, PAFAH1B3 FP inh 2.3, Fam108B inh 0.2 and pPAFAH inh -0.8.
`Cc1ccccc1Nc1c([N+](=O)[O-])ccc2c1=NC1(CCCCC1)N=2` gave PAFAH1B2 inh 2.5, PME-1 primary 4.8, PAFAH2 inh 12.9, PAFAH1B3 FP inh 20.2, Fam108B inh 5.0 and pPAFAH inh 1.6.
`O=C(COC(=O)/C=C/c1ccc(F)cc1)Nc1cccc(S(=O)(=O)N2CCCC2)c1` gave PAFAH1B2 inh -0.9, PME-1 primary -17.7, PAFAH2 inh 52.6*, PAFAH1B3 FP inh 0.4, Fam108B inh -9.2, pPAFAH inh 1.2 and PAFAH2 confirm 43.9*.
Screening O=C(Cn1c(=O)n(Cc2ccco2)c(=O)c2c3c(sc21)CCCC3)Nc1ccccc1 returned PAFAH1B2 inh -4.6, PME-1 primary -70.1, PAFAH2 inh -18.9, PAFAH1B3 FP inh -12.4, Fam108B inh -45.9 and pPAFAH inh -30.5.
`Cc1ccc(C(=O)ONc2ccc(N=O)cc2)cc1` gave PAFAH1B2 inh -0.5, PME-1 primary -5.5, PAFAH2 inh 57.3*, PAFAH1B3 FP inh -4.5, Fam108B inh 5.4, pPAFAH inh 10.3 and PAFAH2 confirm 51.5*.
For CC1CCCC(NC(=O)COC(=O)/C=C/c2ccc(F)cc2)C1C (stereo not given) the results were PAFAH1B2 inh 0.1, PAFAH2 inh 64.7*, PAFAH1B3 FP inh 5.4, pPAFAH inh 8.2 and PAFAH2 confirm 68.6*.
Screening Cc1ccc(Nc2cc(C)nn2-c2nc(C)cc(C)n2)cc1 returned PAFAH1B2 inh 1.3, PME-1 primary 5.3, PAFAH2 inh 21.7, PAFAH1B3 FP inh 0.5, Fam108B inh -0.7 and pPAFAH inh 21.0.
COc1ccc(-c2nc3ccc(C)cc3c(=O)o2)cc1OC was read as PAFAH1B2 inh -4.5, PME-1 primary -1.6, PAFAH2 inh 43.1*, PAFAH1B3 FP inh -2.4, Fam108B inh 0.4, pPAFAH inh 3.6 and PAFAH2 confirm 42.5*.
